Assay results as given in PubChem BioAssay (NCI).
Compounds without any hit were thinned out: in the full panel of roughly 79,000, 15% have a hit. Unmarked numbers belong to inactive results. Calls of active or inactive are those of the source. Cut-off read from the data, not from the text of the source: active = growth inhibition above about 70%; inactive = the rest.

Legend:
[1] = NCI Yeast Anticancer Drug Screen. Data for the rad50 strain (AID 155);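 note: 0% = growth of vehicle-only cultures of the same strain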; settings: S. cerevisiae rad50 strain growth inhibition; at 50.0 µM; stronger effect = higher value
In short: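 Growth of the mutant yeast was measured after compound exposure and referenced to vehicle-treated cultures.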

[2] = NCI Yeast Anticancer Drug Screen. Data for the mec2-1 strain (AID 157); settings: S. cerevisiae mec2-1 strain, at 50.0 µM, stronger effect = higher value
In short: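 Strain: mec2-1 (DNA repair/cell cycle alteration). Compound exposure, then growth measured; inhibition expressed relative to vehicle.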

[3] = NCI Yeast Anticancer Drug Screen. Data for the sgs1 mgt1 strain (AID 161);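 note: 0% = growth of cultures given vehicle only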; settings: S. cerevisiae sgs1 mgt1 strain, at 50.0 µM, stronger effect = higher value
In short: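 Mutant yeast exposed to compound; growth scored against vehicle-only wells.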

[4] = NCI Yeast Anticancer Drug Screen. Data for the cln2 rad14 strain (AID 165);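 note: 0% = growth equal to vehicle treated cultures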; settings: S. cerevisiae cln2 rad14 strain, at 50.0 µM, stronger effect = higher value
In short: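 Compounds are applied to the cln2 rad14 yeast strain, and growth is then compared with that of vehicle-treated cultures to give inhibition.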

[5] = NCI Yeast Anticancer Drug Screen. Data for the bub3 strain (AID 167); settings: S. cerevisiae bub3 mutant strain, at 50.0 µM, stronger effect = higher value
In short: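 Whole-cell yeast assay. The mutant strain was incubated with compounds, and growth inhibition was determined by comparison with vehicle-treated cells.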

[6] = NCI Yeast Anticancer Drug Screen. Data for the mlh1 rad18 strain (AID 175); settings: S. cerevisiae mlh1 rad18 strain growth inhibition; at 50.0 µM; stronger effect = higher value
In short: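 Read-out is yeast growth inhibition, calculated against vehicle-only controls. The compound was applied to a strain engineered with DNA damage repair alterations.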

Compound | growth inhibition [1] | growth inhibition [2] | growth inhibition [3] | growth inhibition [4] | growth inhibition [5] | growth inhibition [6]
CCC1(C)OCC(C)(C)C(C(C)C)O1 (configuration not stated) | -13.7% | 3% | -17.4% | -62.5% | -39.6% | -14.6%
C=C(C)[C@H]1C[C@@H](O)[C@H]2O[C@@]2(C)C1 | -8.05% | -8.35% | -25.9% | -13.8% | 0.8% | -2.85%
CCOC(=O)C1=NN(c2ccccc2)C(=O)/C1=C\n1ccc(=O)[nH]c1=S | -32.5% | -43.8% | -44.5% | -36.1% | -25.9% | -60.8%
Cc1ccc(S(=O)(=O)OC(c2ccccc2)C(F)(F)F)cc1 (configuration not stated) | -4.05% | -15.6% | -7.2% | 6.9% | 2.9% | 2.85%
Cc1cc[n+](-c2nc3c([O-])n(C)c(=O)n(C)c-3n2)cc1 | 0.65% | 10.6% | 6% | -40.2% | 8.95% | 19.4%
O=C(NCCCCC(Br)C(=O)O)c1ccccc1 (configuration not stated) | -30% | -5.5% | -33.4% | -53.2% | -1.55% | -34.9%
CC(O)C1C(C(=O)O)C2C(C)OC(=O)C12 (configuration not stated) | -0.6% | -3.4% | -0.8% | 52.5% | 2.45% | 15.5%
O/N=C/c1cccc[n+]1Cc1ccccc1 | -4% | 6.3% | 0.95% | -23.9% | 4.85% | 1.25%
CC(C#N)Nc1ccc(Oc2ccc(C(C)(C)c3ccc(Oc4ccc(NC(C)C#N)cc4)cc3)cc2)cc1 (configuration not stated) | 6.25% | -2.6% | -8.3% | 7.1% | -23.6% | -40.1%
COc1ccc(CC2c3cc(OC)c(OC)cc3C=CN2C)cc1OC (configuration not stated) | 20.8% | 4.55% | 24.1% | 14.9% | 35.6% | 2.3%
CCC(CO)Nc1nc2c(c(=O)n(C)c(=O)n2C)n1CCO (configuration not stated) | -21.9% | -1.9% | 1% | 8.15% | -14.7% | -4.75%
CC(=O)c1ccc(C(=O)O)cc1 | 13.7% | -11.6% | 2.45% | -0.15% | -4.3% | 6.15%
CC(CN(C)C)C(/C=C/c1ccccc1)=N\Nc1ccccc1 (configuration not stated) | -5.7% | 23.4% | 7.85% | -6.3% | -2.1% | 3.25%
Cc1ccc(S(=O)(=O)N(CCO)CCCO)cc1 | -16.7% | -43.3% | -9.95% | 5.1% | -35.3% | 1.7%
COC(=O)/C=C(/C(=O)OC)c1c(C)c(C)c2c(C)cc(C)cc(C)c1-2 | 20.7% | 14.4% | 3.8% | 17.4% | 34.9% | 22.2%
COc1ccc(OC)c(/C=C/c2ccc(NC(=O)Nc3ccccc3Cl)cc2)c1 | 10.8% | 2.3% | -7.9% | -39.1% | 1.2% | 13.8%
Cc1ccc(S(=O)(=O)CNC(=O)C(O)(O)C(F)(F)F)cc1 | -24.9% | -2.5% | -9.45% | 27.8% | -1.9% | -12.4%
Cc1cc(=O)cc(-c2ccccc2)[nH]1 | -32.5% | -11.3% | -12.5% | -37.3% | -2.5% | 6.55%
CC1CC/C(=C\c2ccccc2)C(=O)/C1=C/c1ccccc1 (configuration not stated) | 22.2% | -11.1% | 13.8% | 9.45% | 30.2% | 28.8%
CN(C)c1ccc(C2(c3ccc(N(C)C)cc3)c3ccccc3C(=O)N2N)cc1 | 54.1% | 34.5% | 18.2% | 43.5% | 77.5% (active) | 21.7%
CC1(C)CCC(C2=CC(=O)c3c(O)ccc(O)c3C2=O)O1 (configuration not stated) | -8.25% | -17.1% | 10.5% | 17.9% | -12.6% | -2.8%

Compound | growth inhibition [1] | growth inhibition [2] | growth inhibition [3] | growth inhibition [4] | growth inhibition [5] | growth inhibition [6]
CCCC(CCC(C)=O)[N+](=O)[O-] (configuration not stated) | -9.05% | -3.15% | -8.85% | -14.2% | 1% | 12%
CC1OC(CC(=O)O)CC2=C1C(=O)c1c(O)cccc1C2=O (configuration not stated) | -6.3% | -8.3% | 17.2% | 0.6% | -14.2% | 10.2%
CCc1nc(N)nc(N)c1-c1ccc2nn(-c3ccccc3)[n+]([O-])c2c1 | 4.25% | 10.8% | 20% | 14.8% | 14% | 4.85%
CCC1OC(=O)CC(O)C(C)C(OC2OC(C)C(O)C(N(C)C)C2O)C(CC=O)CC(C)C(=O)/C=C/C2(C)OC2C1C (configuration not stated) | -13.4% | -43% | -23.5% | -18.7% | -28.9% | -36.4%
O=C(O)C#Cc1ccccc1 | 25.7% | -27.9% | -1.8% | 2.6% | -23.2% | 0.3%
COC(=O)/C=C(\C)CC(O)/C=C(\C)CCC=C(C)C (configuration not stated) | 21.1% | 49.1% | 75.1% (active) | 12.8% | 60.5% | -23.1%
OC(c1ccccc1)C(CN1CCCCC1)c1ccccc1 (configuration not stated) | 3.9% | 2.55% | 24.9% | -11.8% | 4.95% | 15.4%
CCOC(=O)c1c(C)c2c(n1C)CCC(C#N)C2=O (configuration not stated) | 9.3% | 10.4% | 9.8% | 21.1% | 9.05% | 17.5%
CCNC(=O)OCCN(CCOC(=O)NCC)CCc1ccccc1 | 8.7% | 9.15% | 15.5% | -7.75% | -17.4% | 6.3%
CCc1c(O)cc(=O)oc1-c1ccc(OC)c(OC)c1 | 21% | -16.2% | 2.15% | 6.05% | -6.9% | -26.6%
CCOC(=O)c1ccc(N)cc1 | 19.2% | 20.1% | -3.1% | -9.55% | -18.6% | -1.8%
COc1cccc2sc(-n3c(C)nc4ccccc4c3=O)nc12 | 33.5% | 12.5% | 54.8% | 17.9% | 51.9% | 40.5%
O=C(OC(=O)c1cccnc1)c1cccnc1 | -30.2% | -9.5% | -7.75% | 11.5% | -2.85% | 6.65%
COc1ccc(-c2nc(N)nc(-c3cc(C)ccc3O)c2Cl)cc1 | 12.7% | -0.45% | 5.3% | 17.4% | 6.5% | 12.6%
CC12CCC(C(=O)n3c1nc1ccccc13)C(C)(C)O2 (configuration not stated) | 8.15% | -6.85% | -7.45% | 4% | 4.25% | -12.3%
CCc1cc(C(C)(C)C)c(O)c(C(C)(C)C)c1 | 33.6% | 9.65% | 6.25% | 25.2% | 8.4% | 35.4%
O=C(NC1(C(=O)Oc2ccc([N+](=O)[O-])cc2)CCCC1)OCc1ccccc1 | 7.25% | 20.2% | 26.1% | 8.85% | -1.7% | 28.9%
S=C=Nc1ccc(CSc2nc3ccccc3[nH]2)cc1 | 0.8% | -9.25% | 12.8% | 2.4% | 9.4% | -11.2%
O=C(Nc1ccccc1)OC1C=CC2CCC1C2 (configuration not stated) | 7.75% | 3.35% | 38.6% | 12.8% | 17.8% | 58.3%
COc1cc(Br)c(C2SCC(=O)N2c2nncs2)cc1OC (configuration not stated) | 1.55% | 11.3% | 7.9% | 0.7% | -2.15% | 26.6%
Cc1cccc2c(=O)[nH]c(=O)[nH]c12 | -14.2% | -12.2% | -2.15% | -58.8% | -4.4% | -20.1%
